Laboratory results as given in the supplement of paper PMC8699584.
Counter-ions that a name gives are not always drawn. ± gives the standard deviation of the averaged measurements.

How the values were obtained:
Molm13 = test: cell viability relative to DMSO control (bortezomib = 0%); higher = less growth inhibition; conditions: 10 nM; 72 h
How it was run: (§1)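 Cell viability was assessed by CellTiter-Glo luminescence. Acute myeloid leukemia cells were seeded at 1000 cells per well in 50 µL on a 384-well library of 679 compounds at a single 10 nM dose for 72 h. Per-plate linear regression set DMSO-treated cells at 100% and positive-control-treated cells at 0%.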

Mv4-11 = test: as above; conditions: 10 nM; 72 h
How it was run: as §1

Compound | cell viability (Molm13) | cell viability (Mv4-11)
CN1CCN(S(=O)(=O)c2ccc(-c3cnc(N)c(C(=O)Nc4cccnc4)n3)cc2)CC1 | 95.5 ± 17% | 100 ± 0.48%
CCOc1cc2ncc(C#N)c(Nc3ccc(OCc4ccccn4)c(Cl)c3)c2cc1NC(=O)/C=C/CN(C)C [Neratinib(HKI-272)] | 106 ± 20% | 100 ± 3.7%
O=C1NC(=O)/C(=C\c2ccc3nccnc3c2)S1 | 116 ± 13% | 104 ± 13%
Cc1cc(O)c2c(c1)C(=O)c1cc(O)cc(O)c1C2=O [Emodin] | 91.2 ± 7.2% | 99.1 ± 2.6%
Oc1ccc2c(c1)OCO2 [Sesamol] | 103 ± 1.4% | 113.6 ± 0.84%
Cc1ccc(C(=O)Nc2ccc(CN3CCN(C)CC3)c(C(F)(F)F)c2)cc1C#Cc1cnc2[nH]ncc2c1 | -13.5 ± 5.7% | -14.8 ± 0.36%
COc1cc2ncnc(Sc3nnc(C)s3)c2cc1OC | 127 ± 30% | 115 ± 14%
C=CCn1c(=O)c2cnc(Nc3ccc(N4CCN(C)CC4)cc3)nc2n1-c1cccc(C(C)(C)O)n1 | 93.6 ± 20% | 95.2 ± 2.1%
CC[C@@H]1C(=O)N(C)c2cnc(Nc3ccc(C(=O)N[C@H]4CC[C@H](N5CCN(CC6CC6)CC5)CC4)cc3OC)nc2N1C(C)C [Volasertib (BI 6727)] | 104.1 ± 0.8% | 117 ± 15%
CNC(=O)c1cc(Oc2ccc(NC(=O)Nc3cc(C(C)(C)C)nn3-c3ccc4ncccc4c3)c(F)c2)ccn1 [DCC-2036 (Rebastinib)] | 95.7 ± 1.2% | 107 ± 7.3%
C[C@H](NC(=O)/C(C#N)=C/c1cccc(Br)n1)c1ccccc1 | 103 ± 0.31% | 99.3 ± 5.6%
Cc1cc2sc(NC(=O)Cc3ccccc3)nc2cc1Cl | 116 ± 19% | 119 ± 4.2%
C#Cc1cccc(Nc2ncnc3cc4c(cc23)OCCOCCOCCO4)c1 [Icotinib] | 93.2 ± 10% | 97.5 ± 5.9%
CN1CCN(c2cccc(Nc3nc4c(-c5ccc(S(C)(=O)=O)cc5)cccn4n3)c2)CC1 | 118 ± 14% | 101 ± 7.2%
COc1ccc(Cl)c(Nc2nc3ccccc3nc2NS(=O)(=O)c2cccc(NC(=O)C(C)(C)N)c2)c1 [Pilaralisib (XL147)] | 117 ± 4% | 110 ± 11%
C[C@H]1[C@H](C)CC[C@]2(C(=O)O)CC[C@]3(C)C(=CC[C@@H]4[C@@]5(C)C[C@@H](O)[C@H](O)[C@@](C)(CO)[C@@H]5CC[C@]43C)[C@H]12 [Asiatic acid] | 107 ± 22% | 103 ± 4.2%
Cc1ncc(CO)c(CO)c1O [Pyridoxine] | 95.3 ± 26% | 114 ± 20%
NCCNS(=O)(=O)c1cccc2cnccc12 [H-9 (hydrochloride)] | 114 ± 24% | 111 ± 4.7%
